Here are results for 8 molecules from PubChem BioAssay (NCI).

Molecules are shown by their SMILES. “And” between values parts separate entries of the source, which are not always exact repeats. Identical values can stand only once. Compounds without any hit were thinned out: in the full panel of roughly 83,000, 20% have a hit.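 48-hour exposure, single concentration, 96-well plates; percent growth endpoint where 0 means no net growth. Active: below 10.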 The source made the active and inactive calls.

Some test systems named below: SR leukemia; RPMI-8226 leukemia; OVCAR-8 ovarian; OVCAR-5 ovarian; OVCAR-4 ovarian; SK-OV-3 ovarian; IGROV1 ovarian; OVCAR-3 ovarian; HS 578T breast; NCI/ADR-RES ovarian; T-47D breast; BT-549 breast; MDA-MB-435 melanoma; SW-620 colon; MCF7 breast; HCT-116 colon; HCC-2998 colon; KM12 colon.
What all share (assay): NCI-60 one-dose screen, 48 h (100 = growth as untreated, 0 = no growth, -100 = all killed)
What all share (details): 10 µM unless noted

For `COC(=O)c1nc(-c2ccc(C)cc2)oc1S(=O)(=O)c1ccc(Cl)cc1`, the growth with SR leukemia is -15.7% (active); with RPMI-8226 leukemia, 81.2% (inactive); in the assay on OVCAR-8 ovarian it was 94.2% (inactive); in the assay on OVCAR-5 ovarian, 96.3% (inactive); with OVCAR-4 ovarian, 100% (inactive); in the assay on SK-OV-3 ovarian, 97.4% (inactive). For the same molecule, the growth in the assay on IGROV1 ovarian was 89.3% (inactive); in the assay on OVCAR-3 ovarian it was 107% (inactive); in the assay on HS 578T breast, 105% (inactive); in the assay with NCI/ADR-RES ovarian it was 105% (inactive); in the assay with T-47D breast, 88.6% (inactive); with BT-549 breast it was 83.4% (inactive). Besides, the growth was 107% (inactive) in the assay with MDA-MB-435 melanoma; 80% (inactive) in the assay on SW-620 colon; 89.8% (inactive) in the assay on MCF7 breast; 77.7% (inactive) with HCT-116 colon; 112% (inactive) in the assay with HCC-2998 colon; 116% (inactive) with KM12 colon.

As to `O=C(NNC(=S)Nc1ccccc1)c1ccncc1`, the growth with SR leukemia is 99.2% (inactive); with RPMI-8226 leukemia, 96.8% (inactive); with OVCAR-8 ovarian, 104% (inactive); in the assay with OVCAR-5 ovarian, 107% (inactive); in the assay with OVCAR-4 ovarian it was 116% (inactive); in the assay with SK-OV-3 ovarian it was 118% (inactive). The growth was 106% (inactive) in the assay with IGROV1 ovarian; 114% (inactive) with OVCAR-3 ovarian; 132% (inactive) in the assay on HS 578T breast; 105% (inactive) in the assay on NCI/ADR-RES ovarian; 109% (inactive) in the assay with T-47D breast; 88.1% (inactive) in the assay on BT-549 breast. The growth in the assay with MDA-MB-435 melanoma was 112% (inactive); in the assay on SW-620 colon, 113% (inactive); with MCF7 breast, 94.2% (inactive); in the assay on HCT-116 colon, 104% (inactive); in the assay on HCC-2998 colon it was 109% (inactive); with KM12 colon, 107% (inactive).

Turning to `Cc1nc(Nc2ncc(C(=O)Nc3c(C)cccc3Cl)s2)cc(N2CCN(CCO)CC2)n1`, the growth in the assay on SR leukemia was 40.4% (inactive) and 14.7% (inactive); with RPMI-8226 leukemia, 92.8% (inactive) and 61.1% (inactive); with OVCAR-8 ovarian it was 24.2% (inactive) and -24.8% (active); in the assay on OVCAR-5 ovarian, 23.7% (inactive) and 10.2% (inactive); in the assay with OVCAR-4 ovarian it was 52.8% (inactive) and 44.8% (inactive); in the assay on SK-OV-3 ovarian, -7.55% (active) and -25.8% (active). Further, the growth is -16.4% (active) and -37% (active) with IGROV1 ovarian; 37.3% (inactive) and 20.4% (inactive) in the assay with OVCAR-3 ovarian; -8.57% (active) in the assay with HS 578T breast; 45.8% (inactive) and 23.7% (inactive) with NCI/ADR-RES ovarian; 40.8% (inactive) and -2.8% (active) in the assay with T-47D breast; 55.3% (inactive) and 32.2% (inactive) in the assay with BT-549 breast. For the same molecule, the growth in the assay on MDA-MB-435 melanoma was 62.6% (inactive) and 27.1% (inactive); with SW-620 colon it was 103% (inactive) and 52.6% (inactive); with MCF7 breast, 66.1% (inactive) and 54.4% (inactive); with HCT-116 colon it was 40.7% (inactive) and 2.99% (active); in the assay with HCC-2998 colon, 110% (inactive) and 81% (inactive); in the assay with KM12 colon it was 81.3% (inactive) and 28.1% (inactive).

With `O=C1c2cc3c(cc2-c2c1c1ccc(Cl)cc1c(=O)n2CCCn1ccnc1)OCO3`, the growth in the assay on SR leukemia was -19.4% (active); with RPMI-8226 leukemia, -23.6% (active); with OVCAR-8 ovarian, 11.4% (inactive); in the assay with OVCAR-5 ovarian, 3.22% (active); in the assay on OVCAR-4 ovarian, 13.7% (inactive); with SK-OV-3 ovarian, 8.75% (active). In addition, the growth in the assay with IGROV1 ovarian is 28.3% (inactive); with OVCAR-3 ovarian, -5.45% (active); in the assay on HS 578T breast it was 46.3% (inactive); in the assay with NCI/ADR-RES ovarian it was -26.4% (active); in the assay with T-47D breast, -0.548% (active); in the assay with BT-549 breast, -20.3% (active). Also, the growth in the assay on MDA-MB-435 melanoma is -58.8% (active); in the assay on SW-620 colon, 1.05% (active); in the assay on MCF7 breast it was -9.33% (active); in the assay with HCT-116 colon it was -23% (active); with HCC-2998 colon it was 15% (inactive); in the assay with KM12 colon, 1.36% (active).

For the molecule `CCCO/N=C/c1ccccn1`, the growth in the assay with SR leukemia was 93.4% (inactive); with RPMI-8226 leukemia, 101% (inactive); in the assay with OVCAR-8 ovarian it was 103% (inactive) and 107% (inactive); in the assay with OVCAR-5 ovarian it was 106% (inactive) and 100% (inactive); with OVCAR-4 ovarian, 97.4% (inactive); with SK-OV-3 ovarian, 101% (inactive) and 89.7% (inactive). Besides, the growth was 107% (inactive) and 101% (inactive) in the assay with IGROV1 ovarian; 105% (inactive) and 113% (inactive) in the assay on OVCAR-3 ovarian; 102% (inactive) and 104% (inactive) in the assay with HS 578T breast; 101% (inactive) and 99.5% (inactive) in the assay on NCI/ADR-RES ovarian; 107% (inactive) and 93.9% (inactive) with T-47D breast; 90.8% (inactive) in the assay on BT-549 breast. Also, the growth in the assay with MDA-MB-435 melanoma was 107% (inactive) and 105% (inactive); in the assay on SW-620 colon, 102% (inactive) and 110% (inactive); with MCF7 breast, 89.2% (inactive) and 92.4% (inactive); in the assay with HCT-116 colon, 102% (inactive); with HCC-2998 colon, 110% (inactive) and 105% (inactive); in the assay on KM12 colon, 101% (inactive) and 103% (inactive).

`CCCCCCCCn1ccc2cc(NC(=O)CN3CCN(c4nc(C)cc(N5CCCCC5)n4)CC3)ccc21`: the growth in the assay on SR leukemia was 53.3% (inactive); in the assay with RPMI-8226 leukemia, 59.9% (inactive); in the assay with OVCAR-8 ovarian, 90.2% (inactive); in the assay on OVCAR-5 ovarian it was 103% (inactive); with OVCAR-4 ovarian it was 82.7% (inactive); in the assay with SK-OV-3 ovarian, 98.8% (inactive). The growth in the assay with IGROV1 ovarian was 73.9% (inactive); with OVCAR-3 ovarian it was 94.4% (inactive); with HS 578T breast, 91.5% (inactive); with NCI/ADR-RES ovarian, 85.8% (inactive); with T-47D breast it was 79.6% (inactive); in the assay with BT-549 breast it was 83.4% (inactive). In addition, the growth with MDA-MB-435 melanoma is 92.4% (inactive); in the assay on SW-620 colon it was 87.6% (inactive); with MCF7 breast it was 70.8% (inactive); with HCT-116 colon, 76% (inactive); with HCC-2998 colon, 117% (inactive); with KM12 colon, 86.4% (inactive).

`COc1ccc(C/C(C)=C(\c2ccc(O)cc2)c2ccc(OCCCN(C)C)cc2)cc1`: the growth is 59.7% (inactive) in the assay with SR leukemia; 86.8% (inactive) in the assay on RPMI-8226 leukemia; 89.5% (inactive) in the assay on OVCAR-8 ovarian; 102% (inactive) with OVCAR-5 ovarian; 92.6% (inactive) with OVCAR-4 ovarian; 101% (inactive) in the assay on SK-OV-3 ovarian. For the same molecule, the growth with IGROV1 ovarian was 102% (inactive); in the assay on OVCAR-3 ovarian, 98.3% (inactive); with HS 578T breast, 89% (inactive); in the assay with NCI/ADR-RES ovarian, 98.5% (inactive); in the assay on T-47D breast it was 72.6% (inactive); with BT-549 breast it was 108% (inactive). In addition, the growth with MDA-MB-435 melanoma was 101% (inactive); with SW-620 colon, 95.2% (inactive); with MCF7 breast, 41.1% (inactive); with HCT-116 colon, 80.8% (inactive); in the assay with HCC-2998 colon, 104% (inactive); with KM12 colon it was 93% (inactive).

Take `CCC(=O)Oc1cc(Cl)c(Cl)cc1Cl`: the growth with SR leukemia was 101% (inactive); in the assay on RPMI-8226 leukemia, 102% (inactive); in the assay with OVCAR-8 ovarian it was 96.9% (inactive); in the assay with OVCAR-5 ovarian, 90.2% (inactive); in the assay with OVCAR-4 ovarian, 101% (inactive); with SK-OV-3 ovarian it was 107% (inactive). For the same molecule, the growth is 108% (inactive) in the assay with IGROV1 ovarian; 113% (inactive) in the assay with OVCAR-3 ovarian; 97.4% (inactive) in the assay on HS 578T breast; 108% (inactive) with NCI/ADR-RES ovarian; 101% (inactive) in the assay on T-47D breast; 102% (inactive) with BT-549 breast. In addition, the growth with MDA-MB-435 melanoma is 107% (inactive); with SW-620 colon, 107% (inactive); in the assay with MCF7 breast, 93% (inactive); in the assay with HCT-116 colon it was 94.3% (inactive); with HCC-2998 colon it was 94.8% (inactive); with KM12 colon, 107% (inactive).
